Measured values as given in PubChem BioAssay (NCI).
This is part of a sample that, as a whole, favours compounds with a hit. Of some 83,000 tested, about 20% had one in any assay.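 In brief: 96-well plates, 48 h treatment, single concentration, percent growth endpoint.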 Unmarked numbers belong to inactive results. Calls of active or inactive are those of the source. How the source made its calls: active means growth percent below 10; inactive means the rest.

How the values were obtained:
Test in all cases: NCI-60 one-dose screen, 48 h (100 = growth as untreated, 0 = no growth, -100 = all killed)
Details in all cases: 10 µM unless noted
[1] = test system: HCT-15 colon
[2] = test system: HT29 colon
[3] = test system: SNB-75 CNS
[4] = test system: SNB-19 CNS
[5] = test system: U251 CNS
[6] = test system: PC-3 prostate
[7] = test system: SK-MEL-5 melanoma
[8] = test system: UACC-62 melanoma
[9] = test system: SK-MEL-28 melanoma
[10] = test system: SK-MEL-2 melanoma
[11] = test system: EKVX NSCLC
[12] = test system: SN12C renal
[13] = test system: TK-10 renal
[14] = test system: ACHN renal
[15] = test system: CAKI-1 renal
[16] = test system: A498 renal
[17] = test system: CCRF-CEM leukemia
[18] = test system: MOLT-4 leukemia
[19] = test system: UO-31 renal

| SMILES | growth [1] | growth [2] | growth [3] | growth [4] | growth [5] | growth [6] | growth [7] | growth [8] | growth [9] | growth [10] | growth [11] | growth [12] | growth [13] | growth [14] | growth [15] | growth [16] | growth [17] | growth [18] | growth [19] |
| --- | --- | --- | --- | --- | --- | --- | --- | --- | --- | --- | --- | --- | --- | --- | --- | --- | --- | --- | --- |
| COc1cccc2c1C(=O)c1c(O)c3c(c(O)c1C2=O)C[C@@](O)(C(=O)CO)C[C@@H]3OC1C[C@H](N)[C@H](O)[C@H](C)O1 (stereo partly specified) | 18.4% | -13.1% (active) | -76.1% (active) | 8.7% (active) | 2.94% (active) | -2.52% (active) | -86.4% (active) | -59% (active) | -30% (active) | -75.3% (active) | 1.39% (active) | 6.88% (active) | 5.67% (active) | -11% (active) | 1.49% (active) | -75.1% (active) | -25.7% (active) | -8.66% (active) |  |
| Cn1cc(-c2nc(-c3c[nH]c4ncccc34)cs2)c2ccccc21 | 64.3% | 88.2% | 77.6% | 92.8% | 96.6% | 80.6% | 94.2% | 84.6% | 105% | 87% | 22.7% | 90% | 56.9% | 88.9% | 79.1% | 81.5% | 75.5% | 77.8% |  |
| Clc1ccc2[nH]cc(-c3nc(-c4c[nH]c5ncccc45)cs3)c2c1 | 1.33% (active) | 16.1% | 56.8% | 65.1% | 34.6% | 39.2% | 64.9% | 44.2% | 85.9% | 48.1% | 42.7% | 56.7% | 46.1% | 25.9% | 17.1% | 60.2% | 31.2% | 16.1% |  |
| CN1CCN(CC#CCn2c3c(c4ccccc42)C[C@]2(C)[C@H]4CC[C@@H]5[C@H]6[C@H]7OC(=O)[C@@]6(CCC7(C)C)CC[C@@]5(C)[C@]4(C)CC[C@H]2C3(C)C)CC1 | 38.1% | 30.4% | 113% | 87.6% | 25% | 58.5% | 93.3% | 99.5% | 106% | 118% | 99.2% | 52.8% | 161% | 91.3% | 52.4% | 71.6% | -0.753% (active) | 41.6% |  |
| O=C(/C=C\c1ccc2c(c1)OCO2)/C=C/c1ccc2c(c1)OCO2 | 11% | 32.1% | 75.7% | 68.9% | 19.4% | 91.1% | 84% | 75.1% | 105% | 127% | 82.4% | 86.5% | 96.1% | 88.3% | 89.2% | 126% | 31.4% | 35.2% |  |
| CN(C)c1ccc(N)c2ccccc12 | -82.9% (active) | 70.5% | 101% | 66.7% | 64.3% | 32.1% | -99.4% (active) | -6.64% (active) | 56.6% | 89.6% | 49.2% | -62.2% (active) | 128% | 67.2% | 69.4% | 183% | 41.8% | 40.7% |  |
| COc1ccc(/C=C(\C#N)c2cc3ccccc3n2C(C)=O)cc1 | 41% | 68.8% | 74% | 87.2% | 87.1% | 84.6% | 92.2% | 74.1% | 87.2% | 83.3% | 78% | 91% | 126% | 102% | 69.1% |  | 75.6% | 70% | 88.1% |
| NC1=NN=C2N(N)C(=O)c3cnn(-c4ccccc4)c3N2c2nc(-c3ccccc3)cc(-c3ccccc3)c21 | 99.8% | 102% | 86.2% | 93.5% | 96.3% | 90.5% | 94% | 82.9% | 118% | 104% | 96.7% | 97% | 116% | 101% | 86.8% |  | 96.7% | 91.6% | 78.3% |
| Brc1ccc(Cn2nnnc2-c2ccn(-c3ccccc3)n2)cc1 | 83% | 63.6% | 90.1% | 78.9% | 75.7% | 60.8% | 74% | 53% | 95.3% | 63.5% | 69.8% | 68.5% | 77.6% | 70.7% | 58.2% |  | 56.7% | 52.4% | 69.2% |
| Cn1cc(-c2nc(-c3c[nH]c4ncccc34)cs2)c2cc(Br)ccc21 | 64.2% | 70.5% | 80.5% | 108% | 72.9% | 76.7% | 91.8% | 80.5% | 102% | 77.6% | 75.2% | 87.1% | 63.5% | 58.7% | 78% | 68.4% | 58.9% | 69.1% |  |
| CC(=O)O[C@H]1CC[C@@]2(C)C(=CC[C@@H]3[C@@H]2CC[C@]2(C)C(=O)N(O)C(=O)C[C@@H]32)C1 | 58.9% | 89.2% | 75.8% | 95.5% | 69.3% | 75.7% | 98.4% | 100% | 89.6% | 80.4% | 102% | 97.2% | 101% | 89.3% | 64.1% |  | 86% | 79.5% | 97.4% |
| Cn1cc(-c2nc(-c3c[nH]c4ncccc34)cs2)c2cc(Cl)ccc21 | 31.2% | 38.5% | 63.6% | 74.4% | 40% | 42.4% | 83.3% | 64.3% | 80.1% | 60.4% | 41.8% | 54% | 43.1% | 30% | 36.5% | 74.7% | 33.8% | 37.9% |  |
| CC(C)=CCC[C@](C)(O)[C@H]1CC[C@]2(C)[C@@H]1CC[C@@H]1[C@@]3(C)C/C(=C/c4ccc(Br)cc4)C(=O)C(C)(C)[C@@H]3CC[C@]12C | 85.4% | 77% | -50.3% (active) | 95.2% | 86.9% | 70.5% | 96.8% | 78.6% | 100% | 113% | 94.3% |  | 130% | 98.1% | 64.7% | 80.8% | 83.4% | 84.1% | 70.4% |
| OCC1OC(n2cnc3c(Cl)ncnc32)CC1O (stereo unspecified) | 95.6% | 107% | 102% | 96.1% | 99.2% | 88.9% | 106% | 101% | 110% | 108% | 113% | 96.5% | 106% | 95.6% | 94.1% |  | 98.2% | 91.9% | 76.9% |
| Cc1ccc(-c2nc([P+](c3ccccc3)(c3ccccc3)c3ccccc3)c(N3CCOCC3)o2)cc1 | 54.1% | -0.839% (active) | 0.0247% (active) | 11.5% | 12.4% | -18.8% (active) | -95.5% (active) | -29.4% (active) | 29.9% | -18.7% (active) | 17.6% | 1.43% (active) | 20.8% | 8.24% (active) | 13.1% |  | 8.32% (active) | -8.12% (active) | 12% |
| CC(=O)Cc1nsc(NC(=O)c2ccoc2COc2ccccc2)n1 | 105% | 107% | 99.4% | 93.6% | 96.5% | 89.9% | 101% | 93% | 103% | 107% | 91.1% |  | 107% | 99.7% | 99.8% | 97.4% | 93.2% | 106% | 77.1% |
| CN1CCN(CCOc2ccc(-c3cnc4c(-c5ccccc5F)cnn4c3)cc2)CC1 | 3.14% (active) | -38% (active) | 120% | 69.1% | 2.35% (active) | 32.4% | 35% | -10.7% (active) | 59.5% | 91.9% | 68.4% | 60.7% | 71% | 55.7% | 45.8% |  | 5.37% (active) | -9.43% (active) | 39.1% |
